697 NFkB inh: inhibitors of the PMA/ionomycin-induced NF-kB reporter in 697 B cells | 697 B-cell NF-kB luciferase reporter, 16 h | inhibition, % at 4 µM | hit rate 0.33% among 330,000; in the data active means inhibition above about 35%
Beta cell apopt: beta cell apoptosis inhibition; protection from apoptosis, % (concentration not given with the values); hit rate 0.8% among 300,000; AID 435005; INS-1E cytokine-induced death, ATP luminescence, 48 h; percent of positive-control rescue, neutral wells zero;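 active means Every replicate reaches about 75%, or at least half do and their mean reaches it too, limit read from the data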;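 further: 0% = cytokine-treated negative control wells and 100% = positive control rescue; higher means more ATP so stronger rescue from cytokine killing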
Jurkat NFkB inh: inhibitors of the PMA/ionomycin-induced NF-kB reporter in Jurkat cells. PMA/ionomycin-induced NF-kB luciferase reporter, luminescence. inhibition, % at 4 µM. hit rate 0.53% among 330,000; in the data active means inhibition above about 50%
Mdm2-MdmX inh: human Mdm2/MdmX binding inhibition | O15151+Q00987 | SaOS-2 split-luciferase Mdm2/MdmX complementation, luminescence | inhibition, % at 8 µM | hit rate 3% among 330,000;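 active means inhibition of at least 50% at 8 µM in the primary screen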
Gli-Sufu antag: Gli-Sufu pathway antagonism; Sufu-KO-LIGHT fibroblasts, Gli luciferase reporter luminescence; inhibition, % at 5 µM; hit rate 0.74% among 340,000;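 active means inhibition above about 55%, limit read from the data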;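 further: 0% = DMSO-treated cells and 100% = wells with medium but no cells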
Mdm2-MdmX conf: confirmation of human Mdm2/MdmX interaction inhibitors | shares compounds with Mdm2-MdmX inh | Mdm2-MdmX binding, luminescent assay | hit rate 55% among 10,000 | AID 489028 | inhibition, % at 8 µM; in the data active means inhibition above about 40%
FLuc counter: counter-screen for Mdm2/MdmX inhibitors: full-length luciferase. shares compounds with Mdm2-MdmX inh. SaOS-2 full-length luciferase counterscreen, luminescence. inhibition, % at 8 µM. hit rate 77% among 6,200. AID 504607;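 active means mean inhibition at 8 µM reaching about 37%, which flags the compound as non-specific, limit read from the data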;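 further: p53-null SaOS-2 cells with luciferase driven by a doxycycline-inducible promoter; compound on cells about two nights before reading with doxycycline added after day one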
An asterisk follows results filed as active. Rows were chosen to be rich in hits. Some 4% of all compounds tested hit in one or more screens of this group.

For Cc1ccc(C(=O)Nc2cc(-c3ccn[nH]3)c(C)n(N)c2=O)cc1 the results were 697 NFkB inh 13, Beta cell apopt -4, Jurkat NFkB inh 15, Mdm2-MdmX inh 19 and Gli-Sufu antag -5.
`O=C1C=CCCC1` gave 697 NFkB inh 12, Beta cell apopt 1, Jurkat NFkB inh -13, Mdm2-MdmX inh 15 and Gli-Sufu antag -8.
Screening CCOC(=O)C(CC)/C(C)=N\NC(=O)c1ccccc1O (centres undefined) returned 697 NFkB inh -16, Beta cell apopt 33, Jurkat NFkB inh -4, Mdm2-MdmX inh 68*, Gli-Sufu antag -14, Mdm2-MdmX conf 50* and FLuc counter 77*.
COC(=O)c1ccc2c(=O)[nH]c(COC(=O)c3c(-c4ccccc4Cl)noc3C)nc2c1 was read as 697 NFkB inh 10, Beta cell apopt 0, Jurkat NFkB inh -4, Mdm2-MdmX inh 7 and Gli-Sufu antag 3.
For O=C(NCc1ccco1)c1ccc2c(=O)n(-c3ccccc3)c(=S)[nH]c2c1 the results were 697 NFkB inh 13, Beta cell apopt -1, Jurkat NFkB inh 9, Mdm2-MdmX inh 50*, Gli-Sufu antag 8 and Mdm2-MdmX conf -4.
Cc1nc2sc(C(N)=O)c(N)c2c2c1CCCC2 was read as 697 NFkB inh -4, Beta cell apopt -7, Jurkat NFkB inh -4, Mdm2-MdmX inh 87*, Gli-Sufu antag -20, Mdm2-MdmX conf 89* and FLuc counter 49*.
For S=C(c1ccco1)N1CCOCC1 the results were Gli-Sufu antag 13.

Screening results as filed in PubChem.
